Test results from PMC7862700, “An all-to-all approach to the identification of sequence-specific readers for epigenetic DNA modifications on cytosine”.

Key:
Experiment in all cases: DAPPL (digital affinity profiling via proximity ligation, sequencing); 10 mM Tris-HCl pH 7.5, 50 mM NaCl, 1 mM DTT, 4% glycerol, room temperature, 30 min; GST-TFs on glutathione beads, 16-mer random dsDNA library, 0.1% formaldehyde crosslink after washing; high values mean tight binding
Settings in all cases: protein: recombinant; tags: N-terminal GST; dsDNA, one strand shown
ERF = biological target: T1, ERF (Homo sapiens, UniProt P50548 1-548)
T1 sequence: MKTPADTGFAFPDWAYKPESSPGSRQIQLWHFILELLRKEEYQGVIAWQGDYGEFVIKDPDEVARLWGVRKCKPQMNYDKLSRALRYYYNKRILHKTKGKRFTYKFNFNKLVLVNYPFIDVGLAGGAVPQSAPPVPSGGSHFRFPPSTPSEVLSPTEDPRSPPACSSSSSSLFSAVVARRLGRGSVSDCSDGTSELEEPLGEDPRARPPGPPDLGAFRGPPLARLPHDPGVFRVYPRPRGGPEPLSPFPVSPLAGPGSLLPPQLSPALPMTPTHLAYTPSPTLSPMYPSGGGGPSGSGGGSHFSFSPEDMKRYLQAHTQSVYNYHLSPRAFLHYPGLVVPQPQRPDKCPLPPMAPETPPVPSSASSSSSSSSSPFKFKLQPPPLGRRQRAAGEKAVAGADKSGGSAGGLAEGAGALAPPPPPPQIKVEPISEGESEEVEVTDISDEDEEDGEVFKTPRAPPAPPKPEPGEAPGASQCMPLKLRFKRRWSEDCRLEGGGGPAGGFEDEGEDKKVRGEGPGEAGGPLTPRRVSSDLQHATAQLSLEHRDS
Outline: (§1)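 Sequencing on an Illumina NextSeq500 followed washing, crosslinking with 0.1% formaldehyde, proximity ligation (BsaI/T4 ligase, 1 h, 37 °C) and PCR amplification of pools that had been incubated for 30 min at room temperature with 200 nmole of a random double-stranded 16-mer DNA library in Tris/NaCl/DTT/glycerol buffer. Each pool held DNA-barcoded human transcription factors, expressed in yeast as GST fusions and captured on glutathione beads, plus a tag-only sample. Binding signal is a hexamer's read frequency for a factor divided by its frequency in the tag-only sample.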

ETV3L = biological target: T2, ETV3L (Homo sapiens, UniProt Q6ZN32 1-361)
T2 sequence: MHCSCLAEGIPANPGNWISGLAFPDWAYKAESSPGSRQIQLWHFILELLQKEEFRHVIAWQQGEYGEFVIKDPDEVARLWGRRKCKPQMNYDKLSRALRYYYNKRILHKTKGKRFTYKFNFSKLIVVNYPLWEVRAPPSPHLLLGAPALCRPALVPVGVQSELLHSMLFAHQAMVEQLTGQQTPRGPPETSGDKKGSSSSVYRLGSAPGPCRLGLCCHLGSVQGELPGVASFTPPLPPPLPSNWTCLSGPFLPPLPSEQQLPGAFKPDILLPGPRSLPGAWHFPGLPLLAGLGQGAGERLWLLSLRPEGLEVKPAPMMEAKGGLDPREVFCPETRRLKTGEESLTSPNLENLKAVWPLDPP
Outline: as §1

ETS2 = biological target: T3, ETS2 (Homo sapiens, UniProt P15036 1-469)
T3 sequence: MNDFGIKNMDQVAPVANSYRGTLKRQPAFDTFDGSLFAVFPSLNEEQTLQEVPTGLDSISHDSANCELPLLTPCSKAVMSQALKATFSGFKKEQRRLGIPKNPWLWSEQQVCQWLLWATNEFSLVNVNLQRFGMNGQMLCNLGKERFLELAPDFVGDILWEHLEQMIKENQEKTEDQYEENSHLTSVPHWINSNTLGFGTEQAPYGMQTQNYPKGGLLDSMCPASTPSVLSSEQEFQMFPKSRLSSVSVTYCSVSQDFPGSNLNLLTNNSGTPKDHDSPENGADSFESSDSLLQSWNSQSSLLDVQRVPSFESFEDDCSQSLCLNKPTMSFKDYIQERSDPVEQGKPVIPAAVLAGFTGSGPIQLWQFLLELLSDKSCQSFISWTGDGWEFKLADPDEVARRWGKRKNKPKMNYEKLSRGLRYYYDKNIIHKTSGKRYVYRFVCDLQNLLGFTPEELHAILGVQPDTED
Outline: as §1

SPDEF = biological target: T4, SPDEF (Homo sapiens, UniProt O95238 1-335)
T4 sequence: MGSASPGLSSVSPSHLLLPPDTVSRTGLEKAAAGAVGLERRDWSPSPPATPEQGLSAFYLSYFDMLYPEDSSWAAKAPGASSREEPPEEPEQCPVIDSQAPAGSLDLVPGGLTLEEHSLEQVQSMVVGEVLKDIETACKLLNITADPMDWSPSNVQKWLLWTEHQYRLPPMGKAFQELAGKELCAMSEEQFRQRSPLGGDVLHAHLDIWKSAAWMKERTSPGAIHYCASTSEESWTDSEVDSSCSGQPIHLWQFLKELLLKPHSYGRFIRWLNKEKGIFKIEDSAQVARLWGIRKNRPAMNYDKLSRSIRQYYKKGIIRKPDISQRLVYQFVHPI
Outline: as §1

ETV7 = biological target: T5, ETV7 (Homo sapiens, UniProt Q9Y603 1-341)
T5 sequence: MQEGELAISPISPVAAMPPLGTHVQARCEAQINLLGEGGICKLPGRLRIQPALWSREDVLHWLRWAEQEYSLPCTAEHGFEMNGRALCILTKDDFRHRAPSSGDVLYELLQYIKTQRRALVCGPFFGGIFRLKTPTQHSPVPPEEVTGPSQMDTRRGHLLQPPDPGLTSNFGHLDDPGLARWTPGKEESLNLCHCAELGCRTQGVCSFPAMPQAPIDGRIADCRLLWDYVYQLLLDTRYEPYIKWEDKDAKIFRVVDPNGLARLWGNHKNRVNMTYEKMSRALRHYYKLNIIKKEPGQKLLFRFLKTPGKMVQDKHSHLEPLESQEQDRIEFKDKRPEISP
Outline: as §1

ELF5 = biological target: T6, ELF5 (Homo sapiens, UniProt Q9UKW6-2 1-255)
T6 sequence: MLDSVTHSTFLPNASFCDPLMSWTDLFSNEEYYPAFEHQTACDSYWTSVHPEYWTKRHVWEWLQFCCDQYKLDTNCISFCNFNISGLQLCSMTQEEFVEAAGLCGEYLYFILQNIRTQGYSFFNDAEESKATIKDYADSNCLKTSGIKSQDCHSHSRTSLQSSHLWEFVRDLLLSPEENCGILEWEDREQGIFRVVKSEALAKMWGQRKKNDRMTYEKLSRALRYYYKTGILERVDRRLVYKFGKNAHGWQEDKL
Outline: as §1

ETV3 = biological target: T7, ETV3 (Homo sapiens, UniProt P41162-2 1-143)
T7 sequence: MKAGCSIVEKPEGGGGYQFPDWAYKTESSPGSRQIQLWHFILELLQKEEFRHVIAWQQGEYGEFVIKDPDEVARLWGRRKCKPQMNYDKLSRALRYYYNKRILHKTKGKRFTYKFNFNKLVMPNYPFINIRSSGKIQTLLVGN
Outline: as §1

ETV6 = ETV6 (Homo sapiens, UniProt P41212 1-452)
Sequence of ETV6 (P41212 whole entry): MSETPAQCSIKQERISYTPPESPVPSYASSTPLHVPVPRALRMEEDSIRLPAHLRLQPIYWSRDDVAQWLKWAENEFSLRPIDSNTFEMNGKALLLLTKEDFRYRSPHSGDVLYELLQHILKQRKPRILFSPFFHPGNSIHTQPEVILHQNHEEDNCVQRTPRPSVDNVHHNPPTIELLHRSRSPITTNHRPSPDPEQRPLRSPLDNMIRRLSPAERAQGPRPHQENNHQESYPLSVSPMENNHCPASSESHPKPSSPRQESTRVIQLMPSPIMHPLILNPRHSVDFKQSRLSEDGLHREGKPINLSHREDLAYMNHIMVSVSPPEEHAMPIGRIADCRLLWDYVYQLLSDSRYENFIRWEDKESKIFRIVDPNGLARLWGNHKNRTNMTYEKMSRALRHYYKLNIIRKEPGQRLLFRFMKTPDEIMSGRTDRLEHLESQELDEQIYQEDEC
Outline: as §1

Sequence	binding signal (ERF)	binding signal (ETV3L)	binding signal (ETS2)	binding signal (SPDEF)	binding signal (ETV7)	binding signal (ELF5)	binding signal (ETV3)	binding signal (ETV6)
TGAACT	1.31 fold enrichment (6-mer frequency, TF over GST control)	1.23 fold enrichment (6-mer frequency, TF over GST control)	1.23 fold enrichment (6-mer frequency, TF over GST control)	1.16 fold enrichment (6-mer frequency, TF over GST control)	1.21 fold enrichment (6-mer frequency, TF over GST control)	1.23 fold enrichment (6-mer frequency, TF over GST control)	1.24 fold enrichment (6-mer frequency, TF over GST control)	1.22 fold enrichment (6-mer frequency, TF over GST control)
CAATCC	1.25 fold enrichment (6-mer frequency, TF over GST control)	1.2 fold enrichment (6-mer frequency, TF over GST control)	1.22 fold enrichment (6-mer frequency, TF over GST control)	1.4 fold enrichment (6-mer frequency, TF over GST control)	1.16 fold enrichment (6-mer frequency, TF over GST control)	1.21 fold enrichment (6-mer frequency, TF over GST control)	1.19 fold enrichment (6-mer frequency, TF over GST control)	1.22 fold enrichment (6-mer frequency, TF over GST control)
ACCTAA	1.17 fold enrichment (6-mer frequency, TF over GST control)	1.18 fold enrichment (6-mer frequency, TF over GST control)	1.17 fold enrichment (6-mer frequency, TF over GST control)	1.19 fold enrichment (6-mer frequency, TF over GST control)	1.18 fold enrichment (6-mer frequency, TF over GST control)	1.14 fold enrichment (6-mer frequency, TF over GST control)	1.03 fold enrichment (6-mer frequency, TF over GST control)	1.18 fold enrichment (6-mer frequency, TF over GST control)
TCCTTG	1.39 fold enrichment (6-mer frequency, TF over GST control)	1.29 fold enrichment (6-mer frequency, TF over GST control)	1.28 fold enrichment (6-mer frequency, TF over GST control)	1.48 fold enrichment (6-mer frequency, TF over GST control)	1.22 fold enrichment (6-mer frequency, TF over GST control)	1.95 fold enrichment (6-mer frequency, TF over GST control)	1.36 fold enrichment (6-mer frequency, TF over GST control)	1.19 fold enrichment (6-mer frequency, TF over GST control)
CTTGAT	1.47 fold enrichment (6-mer frequency, TF over GST control)	1.42 fold enrichment (6-mer frequency, TF over GST control)	1.35 fold enrichment (6-mer frequency, TF over GST control)	1.34 fold enrichment (6-mer frequency, TF over GST control)	1.28 fold enrichment (6-mer frequency, TF over GST control)	1.39 fold enrichment (6-mer frequency, TF over GST control)	1.35 fold enrichment (6-mer frequency, TF over GST control)	1.24 fold enrichment (6-mer frequency, TF over GST control)
ACAATA	1.21 fold enrichment (6-mer frequency, TF over GST control)	1.14 fold enrichment (6-mer frequency, TF over GST control)	1.15 fold enrichment (6-mer frequency, TF over GST control)	1.15 fold enrichment (6-mer frequency, TF over GST control)	1.07 fold enrichment (6-mer frequency, TF over GST control)	1.09 fold enrichment (6-mer frequency, TF over GST control)	1.21 fold enrichment (6-mer frequency, TF over GST control)	1.18 fold enrichment (6-mer frequency, TF over GST control)
TTTTAT	1.17 fold enrichment (6-mer frequency, TF over GST control)	1.39 fold enrichment (6-mer frequency, TF over GST control)	1.23 fold enrichment (6-mer frequency, TF over GST control)	1.22 fold enrichment (6-mer frequency, TF over GST control)	1.34 fold enrichment (6-mer frequency, TF over GST control)	1.3 fold enrichment (6-mer frequency, TF over GST control)	1.45 fold enrichment (6-mer frequency, TF over GST control)	1.36 fold enrichment (6-mer frequency, TF over GST control)
AATCTC	1.27 fold enrichment (6-mer frequency, TF over GST control)	1.15 fold enrichment (6-mer frequency, TF over GST control)	1.19 fold enrichment (6-mer frequency, TF over GST control)	1.14 fold enrichment (6-mer frequency, TF over GST control)	1.2 fold enrichment (6-mer frequency, TF over GST control)	1.29 fold enrichment (6-mer frequency, TF over GST control)	1.2 fold enrichment (6-mer frequency, TF over GST control)	1.26 fold enrichment (6-mer frequency, TF over GST control)
GCTACT	1.52 fold enrichment (6-mer frequency, TF over GST control)	1.2 fold enrichment (6-mer frequency, TF over GST control)	1.39 fold enrichment (6-mer frequency, TF over GST control)	1.27 fold enrichment (6-mer frequency, TF over GST control)	1.33 fold enrichment (6-mer frequency, TF over GST control)	1.2 fold enrichment (6-mer frequency, TF over GST control)	1.19 fold enrichment (6-mer frequency, TF over GST control)	1.38 fold enrichment (6-mer frequency, TF over GST control)
AATAGC	1.25 fold enrichment (6-mer frequency, TF over GST control)	1.03 fold enrichment (6-mer frequency, TF over GST control)	1.15 fold enrichment (6-mer frequency, TF over GST control)	1.1 fold enrichment (6-mer frequency, TF over GST control)	1.19 fold enrichment (6-mer frequency, TF over GST control)	1.16 fold enrichment (6-mer frequency, TF over GST control)	1.23 fold enrichment (6-mer frequency, TF over GST control)	1.1 fold enrichment (6-mer frequency, TF over GST control)
CTGTTA	1.28 fold enrichment (6-mer frequency, TF over GST control)	1.23 fold enrichment (6-mer frequency, TF over GST control)	1.26 fold enrichment (6-mer frequency, TF over GST control)	1.32 fold enrichment (6-mer frequency, TF over GST control)	1.12 fold enrichment (6-mer frequency, TF over GST control)	1.37 fold enrichment (6-mer frequency, TF over GST control)	1.31 fold enrichment (6-mer frequency, TF over GST control)	1.26 fold enrichment (6-mer frequency, TF over GST control)
AAGTAA	1.27 fold enrichment (6-mer frequency, TF over GST control)	1.31 fold enrichment (6-mer frequency, TF over GST control)	1.27 fold enrichment (6-mer frequency, TF over GST control)	1.23 fold enrichment (6-mer frequency, TF over GST control)	1.27 fold enrichment (6-mer frequency, TF over GST control)	1.42 fold enrichment (6-mer frequency, TF over GST control)	1.28 fold enrichment (6-mer frequency, TF over GST control)	1.45 fold enrichment (6-mer frequency, TF over GST control)
